The text below walks through data of PubChem BioAssay.

Unmarked numbers belong to inactive results. How the calls were made is not given here.

The assay deals with Pantothenate synthetase (Mycobacterium tuberculosis (strain ATCC 25618 / H37Rv)) (UniProt P9WIL5). Nature of the assay: Coupled enzyme confirmation of inhibitors against recombinant Mtb PanC (AID 375).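 Further: 0% = full reaction with vehicle and 100% = no enzyme background.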 As to conditions: coupled enzyme assay; at 10 µM, active compounds read high.
Chain of Pantothenate synthetase (Mycobacterium tuberculosis (strain ATCC 25618 / H37Rv)) (P9WIL5 whole entry, looked up): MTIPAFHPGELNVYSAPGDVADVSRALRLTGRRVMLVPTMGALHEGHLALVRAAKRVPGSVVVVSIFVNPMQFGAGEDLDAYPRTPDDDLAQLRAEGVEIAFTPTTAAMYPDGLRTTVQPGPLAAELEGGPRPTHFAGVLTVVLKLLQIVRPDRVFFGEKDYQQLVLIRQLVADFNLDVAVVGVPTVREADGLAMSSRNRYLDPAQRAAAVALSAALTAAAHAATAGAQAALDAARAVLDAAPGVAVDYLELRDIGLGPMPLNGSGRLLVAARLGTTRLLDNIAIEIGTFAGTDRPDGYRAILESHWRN
Consider `CCC(=O)N1CCc2cc(S(=O)(=O)CCC(=O)Nc3c(C)n(C)n(-c4ccccc4)c3=O)ccc21`, for which the inhibition is 7%.
For `Cc1cc(S(=O)(=O)N2CCN(c3ccccc3C)CC2)ccc1F`, the inhibition is 5%.
The figure for `O=C(COc1ccc(Cl)cc1)Nc1nc(-c2cccs2)cs1` is 1%; for `Cc1onc(-c2ccccc2)c1C(=O)Nc1sc2c(c1C(N)=O)CCC2` it is 5%; for `COc1ccc(N2CCN(c3ccc(NC(=O)C4CCCCC4)cc3C#N)CC2)cc1` it is 0%.
Turning to `CCCc1cc(-c2n[nH]c(C)c2-c2ccc(C(=O)OCC)o2)c(O)cc1O`, the inhibition was 6%.
Under `CCN(CCCNC(=O)CCNC(=O)Cn1ccc2ccccc2c1=O)c1ccccc1` stands 1%; under `COc1ccc(C2CC(c3ccc(Cl)cc3)Nc3nc(NC(=O)c4ccco4)nn32)cc1` (stereo unspecified), 4%.
Under `COc1ccccc1-n1c(=O)[nH]c2c(C(N)=O)nc(-c3cccnc3)nc21` stands 0%; under `CCN1CCc2c(C#N)c(N3CCCCC3)nc(NCc3ccccc3)c2C1`, 0%.
Under `CCC(=O)OCCn1c(=O)c2cc3c(=O)n(CCOC(=O)CC)c(=O)c3cc2c1=O` stands 0%; under `Cc1ccc(F)cc1NC(=O)c1cccc2nccnc12`, 1%; under `Cc1ccc(S(=O)(=O)N2CCN(C(=O)N3CCOCC3)C2C)cc1` (stereo unspecified), 0%.
Consider `CC(C)(C)n1nnnc1CN1CCN(C2CCCC2)CC1`, for which the inhibition is 3%.
As to `Cc1ccc(NC(=O)C2CCCN(S(=O)(=O)c3cnc[nH]3)C2)c(Br)c1` (stereo unspecified), the inhibition is 0%.
For `CN(c1ccccc1)S(=O)(=O)c1ccc(C(=O)OCC(=O)N2CCOCC2)cc1`, the inhibition is 7%.
